# Experimental data as given in the GenesisPotency data set.
# Out of some 110 compounds screened, fewer than 10 were called active.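 The calls were made as follows: active = EC50 at or below 33 microM; inactive = the rest.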 A selection follows. Potency and affinity values are given separately.
# Target: Ammonium transporter MEP2, Saccharomyces cerevisiae (strain ATCC 204508 / S288c) (UniProt P41948)
# Assay: MEP2-GFP expression modulation in yeast, dose response, flow cytometry, KU SAR set, S. cerevisiae (AID 488801)
# Chain of Ammonium transporter MEP2, Saccharomyces cerevisiae (strain ATCC 204508 / S288c) (P41948 whole entry): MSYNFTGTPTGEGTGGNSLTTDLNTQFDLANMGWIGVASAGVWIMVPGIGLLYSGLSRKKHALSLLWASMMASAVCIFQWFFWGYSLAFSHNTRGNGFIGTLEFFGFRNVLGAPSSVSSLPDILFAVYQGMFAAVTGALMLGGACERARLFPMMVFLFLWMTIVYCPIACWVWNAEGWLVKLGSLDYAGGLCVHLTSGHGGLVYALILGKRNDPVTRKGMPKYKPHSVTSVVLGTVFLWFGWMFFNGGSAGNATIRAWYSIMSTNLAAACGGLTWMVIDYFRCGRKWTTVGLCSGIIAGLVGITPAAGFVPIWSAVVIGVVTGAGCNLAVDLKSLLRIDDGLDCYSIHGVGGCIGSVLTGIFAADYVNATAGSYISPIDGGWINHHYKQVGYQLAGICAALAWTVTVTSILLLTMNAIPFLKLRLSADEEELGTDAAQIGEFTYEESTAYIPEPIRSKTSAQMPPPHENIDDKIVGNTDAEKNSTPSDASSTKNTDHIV
row,Compound,outcome
1,O=[N+]([O-])c1ccc(O)c2ncccc12,inactive
2,CC(C)(C)c1ccc(NC(=O)COC(=O)c2ccc([N+](=O)[O-])s2)cc1,inactive
3,Nc1nc(NCc2ccco2)nc(Nc2cccc(F)c2)c1[N+](=O)[O-],inactive
4,CC(C)(C)C(=O)NC(=S)NNC(=O)c1ccc(-c2ccccc2)cc1,inactive
5,Nc1nc(Nc2ccccc2F)nc(Nc2cccc(F)c2)c1[N+](=O)[O-],inactive
6,CNc1nc(N)c([N+](=O)[O-])c(Nc2cc(OC)ccc2OC)n1,inactive
7,CNc1nc(N)c([N+](=O)[O-])c(NCc2ccccc2)n1,inactive
8,CCC(C)Nc1nc(N)c([N+](=O)[O-])c(Nc2cccc(F)c2)n1 (stereo not drawn),inactive
9,O=C(CCc1ccccc1)NNC(=S)NC(=O)c1ccccc1,inactive
10,CC(Oc1ccc(Cl)cc1)C(=O)NNC(=S)NC(=O)c1ccco1 (stereo not drawn),inactive
11,O=[N+]([O-])c1cc(O)c2ncccc2c1,inactive
12,Cc1ccc2nc(Cl)c3nnnn3c2c1,inactive
13,Cc1nn2c(-c3ccncc3)nnc2c2ccccc12,inactive
